High-throughput results deposited in PubChem BioAssay by NMMLSC.
Rows were chosen to be rich in hits. Some 2.5% of all compounds tested hit in one or more screens of this group.
MEKK3 PB1 HTS: modulators (inhibitors or enhancers) of MEK5 binding to human MEKK3 PB1 domain; Q99759; bead-based flow cytometry, Alexa488-MEK5 binding to MEKK3; actives lie on both sides; 0 = blocked by unlabeled MEK5, 100 = vehicle; binding response (% of control), % at 10 µM; 290,000 tested, 1.4% active;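 active = binding response more than 3 SD above or below the average of its plate-row segment, actives on both sides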;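 also: Alexa488 bead fluorescence after subtracting the streptavidin-only scavenger bead signal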
MEKK2 mut-MEK5: signal of MEK5 binding to mutant human MEKK2 PB1 domain. bead flow cytometry, Alexa488-MEK5 binding to MEKK2 mutant. percent response, % at 10 µM. AID 1530. 290,000 tested, 0.35% active; in the data active = percent response above about 24%, passing the limit was not always enough
MEKK2wt PB1 HTS: raises or lowers MEK5 binding to wildtype human MEKK2 PB1 domain. 290,000 tested, 1.1% active. bead flow cytometry, Alexa488-MEK5 binding to MEKK2 WT; actives lie on both sides. binding response (% of control), % at 10 µM. Q9Y2U5; in the data active = binding response below about 67% or above about 130%
GRK2 aptamer HTS: blocks RNA aptamer binding to human GRK2; bead flow cytometry, FAM-aptamer displacement from GRK2; inhibition of aptamer binding, % at 10 µM; AID 488847; 330,000 tested, 0.59% active;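 active = inhibition of aptamer binding above 40%, roughly 3 SD of noise, on plates passing a quality check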;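 also: median bead fluorescence of bound FAM aptamer so fluorescent compounds give negative values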
Target sequence (P25098 whole entry, looked up): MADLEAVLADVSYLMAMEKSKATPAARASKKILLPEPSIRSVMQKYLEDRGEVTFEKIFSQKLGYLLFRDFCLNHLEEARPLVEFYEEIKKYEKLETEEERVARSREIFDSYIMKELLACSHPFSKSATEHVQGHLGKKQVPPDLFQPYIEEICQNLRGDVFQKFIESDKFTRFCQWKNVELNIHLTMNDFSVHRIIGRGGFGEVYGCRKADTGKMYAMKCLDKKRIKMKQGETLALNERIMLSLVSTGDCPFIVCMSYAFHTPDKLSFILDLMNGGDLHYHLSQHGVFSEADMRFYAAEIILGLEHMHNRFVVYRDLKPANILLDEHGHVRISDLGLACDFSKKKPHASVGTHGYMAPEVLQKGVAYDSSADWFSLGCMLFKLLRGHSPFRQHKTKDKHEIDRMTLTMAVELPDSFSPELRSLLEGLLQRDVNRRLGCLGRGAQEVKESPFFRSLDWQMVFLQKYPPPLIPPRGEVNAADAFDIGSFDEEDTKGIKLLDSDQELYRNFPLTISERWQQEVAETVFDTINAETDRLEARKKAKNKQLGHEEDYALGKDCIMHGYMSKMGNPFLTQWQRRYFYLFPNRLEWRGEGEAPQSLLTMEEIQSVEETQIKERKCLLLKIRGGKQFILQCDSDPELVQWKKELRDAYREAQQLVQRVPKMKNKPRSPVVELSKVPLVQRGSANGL
MEKK2wt confirm: raises or lowers MEK5 binding to wildtype human MEKK2, retest; shares compounds with MEKK3 PB1 HTS; bead flow cytometry, Alexa488-MEK5 binding to MEKK2 WT; actives lie on both sides; binding response (% of control), % at 10 µM; 5,900 tested, 2.4% active; in the data active = binding response below about 16% or above about 210%; inactive = in between
MEKK2mut confirm: signal of MEK5 binding to mutant human MEKK2, retest. bead flow cytometry, Alexa488-MEK5 binding to MEKK2 mutant. 5,900 tested, 2% active. percent response, % at 10 µM. shares compounds with MEKK3 PB1 HTS; in the data active = percent response mostly above about 71%, no sharp cut-off; inactive = mostly below about 38%;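 also: higher means compound restores mutant binding toward wildtype level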
MEKK3-MEK5 inh: MEKK3-MEK5 PB1 inhibition, single concentration confirmation. shares compounds with MEKK3 PB1 HTS. bead flow cytometry, Alexa488-MEK5 binding to MEKK3; hits give low values. binding response (% of control), % at 10 µM. 5,900 tested, 1.8% active. AID 1894;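 active = binding response below 72% of control, or above a set upper limit, though filed actives all read lower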;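 also: lower values mean stronger disruption of MEK5 binding to MEKK3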
Large screens that a line does not name were inactive (follow-up assays come after a bar, where shown); [ ] = remark or other dose.

CCN(CC)C(=O)CSc1nnc(-c2ccc(O)cc2)n1CC1CCCO1 (stereo not drawn)	MEKK3 PB1 HTS 136 | MEKK2wt confirm inactive | MEKK2mut confirm inactive | MEKK3-MEK5 inh inactive
COc1cccc(NC(=O)c2ccco2)c1	MEKK3 PB1 HTS 1.0[inhibitor], MEKK2wt PB1 HTS 1.0[inhibitor] | MEKK2wt confirm inactive | MEKK2mut confirm inactive | MEKK3-MEK5 inh inactive
CC(C)C(NC(=S)NCc1ccccc1)C(=O)O (stereo not drawn)	MEKK3 PB1 HTS 34[inhibitor], MEKK2wt PB1 HTS 43[inhibitor] | MEKK2wt confirm inactive | MEKK2mut confirm inactive | MEKK3-MEK5 inh inactive
c1ccc(-c2cc3c(nn2)CCc2nonc2-3)cc1	MEKK3 PB1 HTS 72[inhibitor] | MEKK2wt confirm inactive | MEKK2mut confirm inactive | MEKK3-MEK5 inh inactive
COc1cccc(NC(=O)CN2CCN(c3ccc(F)cc3)CC2)c1	none
CCOC(=O)N1CCC(NC(=O)C2=CCN(S(=O)(=O)c3ccc(OC)cc3)CC2)CC1	MEKK3 PB1 HTS 128 | MEKK2wt confirm inactive | MEKK2mut confirm inactive | MEKK3-MEK5 inh inactive
COc1ccc(N(C)S(=O)(=O)c2cccc(C(=O)NCC3CCCCC3)c2)cc1	none (no result: GRK2 aptamer HTS)
CCN(C(=O)CSc1nnnn1-c1ccccc1)c1c(N)n(Cc2ccccc2)c(=O)[nH]c1=O	MEKK3 PB1 HTS 67[inhibitor] | MEKK2wt confirm inactive | MEKK2mut confirm inactive | MEKK3-MEK5 inh inactive
COc1ccc(-c2nc3c(c(=O)c4ccccc4n3C)c(=O)n2Cc2ccccc2)cc1	MEKK3 PB1 HTS 149 | MEKK2wt confirm inactive | MEKK2mut confirm inactive | MEKK3-MEK5 inh inactive
O=C(Nn1c(O)c(C=C2N=c3ccccc3=N2)sc1=S)c1ccccc1Cl	MEKK2wt PB1 HTS 58[inhibitor] | MEKK2wt confirm inactive | MEKK2mut confirm inactive | MEKK3-MEK5 inh inactive
Cc1cc(C)nc(SCC(=O)n2c3c(c4ccccc42)CCCC3)n1	MEKK3 PB1 HTS 153 | MEKK2wt confirm inactive | MEKK2mut confirm inactive | MEKK3-MEK5 inh inactive
S=C(Nc1ccccc1)N1CCOCCOCCN(C(=S)Nc2ccccc2)CCOCCOCC1	none
COC(=O)C(CC(C)C)NC(=O)c1cccs1 (stereo not drawn)	MEKK3 PB1 HTS 129 | MEKK2wt confirm inactive | MEKK2mut confirm inactive | MEKK3-MEK5 inh inactive
COc1ccc(/C=C2/SC(=O)N(CCC(=O)Nc3ccccc3C(=O)O)C2=S)cc1	none
COc1ccc(C)cc1NC(=O)NC(C)c1ccncc1 (stereo not drawn)	none
CC(=O)Nc1cccc(NC(=O)CSc2nc(=O)n(CCN3CCOCC3)c3c2CCCC3)c1	none (no result: MEKK3 PB1 HTS, MEKK2 mut-MEK5, MEKK2wt PB1 HTS)
Nc1c(-c2ccccc2)cnn1-c1ccc(C(=O)O)cc1	MEKK3 PB1 HTS 82[inhibitor] | MEKK2wt confirm inactive | MEKK2mut confirm inactive | MEKK3-MEK5 inh inactive
CC(Sc1ccc(Cl)cc1)C(=O)NCc1cccnc1 (stereo not drawn)	none
CC1CN(Cc2cc(=O)[nH]c(C3CC3)n2)CC(C)O1 (stereo not drawn)	MEKK3 PB1 HTS 2.0[inhibitor], MEKK2wt PB1 HTS 3.0[inhibitor] | MEKK2wt confirm inactive | MEKK2mut confirm inactive | MEKK3-MEK5 inh inactive
CCS(=O)(=O)c1ccc2oc(SCC(=O)N3CCCCC3)nc2c1	MEKK3 PB1 HTS 48[inhibitor] | MEKK2wt confirm inactive | MEKK2mut confirm inactive | MEKK3-MEK5 inh inactive
CCOP(=O)(OCC)C(NC(=O)C(F)(F)F)c1ccccc1 (stereo not drawn)	MEKK3 PB1 HTS 137, GRK2 aptamer HTS 64 | MEKK2wt confirm inactive | MEKK2mut confirm inactive | MEKK3-MEK5 inh inactive
O=C(Nc1cccc(OC(=O)c2ccco2)c1)c1ccco1	MEKK3 PB1 HTS 0.0[inhibitor], MEKK2wt PB1 HTS -1.0[inhibitor] | MEKK2wt confirm inactive | MEKK2mut confirm inactive | MEKK3-MEK5 inh inactive
CC(C)OC(=O)CN1C(=O)C(C)(C)Oc2ccc(C(=O)NC3CC3)cc21	none
O=C(N/N=C/c1cccnc1)C1CC1(c1ccccc1)c1ccccc1 (stereo not drawn)	none
CCOC(=O)c1sc(NC(C)=O)nc1-c1ccccc1	MEKK3 PB1 HTS 1.0[inhibitor], MEKK2wt PB1 HTS -2.0[inhibitor] | MEKK2wt confirm inactive | MEKK2mut confirm inactive | MEKK3-MEK5 inh inactive
Cc1cc(-c2nnnn2-c2cc(Cl)cc(Cl)c2)no1	MEKK3 PB1 HTS 131 | MEKK2wt confirm inactive | MEKK2mut confirm inactive | MEKK3-MEK5 inh inactive
O=C(NCCCNC(=O)c1ccccn1)c1ccc(Br)cc1	none
Cc1ccc(CNC(=O)C(NS(=O)(=O)c2cccs2)C(C)C)cc1 (stereo not drawn)	none
Cc1ccsc1/C=C/C1=Cc2c(sc(NC(=O)CSc3n[nH]c(N)n3)c2C#N)C(C)(C)C1	none
Cc1occc1-c1nnc(SCC(=O)c2ccc(F)cc2)o1	MEKK3 PB1 HTS 48[inhibitor] | MEKK2wt confirm inactive | MEKK2mut confirm inactive | MEKK3-MEK5 inh inactive
CCOC(=O)c1c(CSC(=N)N)n(-c2ccccc2)c2cc(Br)c(OC(C)=O)cc12	MEKK2wt PB1 HTS 143 | MEKK2wt confirm inactive | MEKK2mut confirm inactive | MEKK3-MEK5 inh inactive
CCOC(=O)C1=C(C)Nc2sc(C(=O)c3ccc(C)cc3)c(N)c2C1c1ccc(C(=O)OC)cc1 (stereo not drawn)	MEKK3 PB1 HTS 149 | MEKK2wt confirm inactive | MEKK2mut confirm inactive | MEKK3-MEK5 inh inactive
COc1cccc(/C=N/NC(=O)Cn2ccnc2C)c1	MEKK3 PB1 HTS 142 | MEKK2wt confirm inactive | MEKK2mut confirm inactive | MEKK3-MEK5 inh inactive
COC(=O)c1cc(OC)c(OC)cc1NC(=O)Cc1cccs1	MEKK3 PB1 HTS 5.0[inhibitor], MEKK2wt PB1 HTS 7.0[inhibitor] | MEKK2wt confirm inactive | MEKK2mut confirm inactive | MEKK3-MEK5 inh inactive
FC(F)(F)c1cnc(Oc2ccc(-c3nnco3)cc2)c(Cl)c1	none
CCN1/C(=C2\SC(=S)N(Cc3ccccc3)C2=O)Sc2ccccc21	none
Cc1cc(N2CCN(C)CC2)ccc1NC(=O)c1cccc(S(=O)(=O)N2CCc3ccccc3C2)c1	MEKK2wt PB1 HTS 195.0 | MEKK2wt confirm inactive | MEKK2mut confirm inactive | MEKK3-MEK5 inh inactive
COc1cc(CNCCCN2CCOCC2)cc(Br)c1OCc1ccc(Cl)cc1	MEKK2wt PB1 HTS 158 | MEKK2wt confirm inactive | MEKK2mut confirm inactive | MEKK3-MEK5 inh inactive
CCOC(=O)C1(CCOc2ccccc2)CCN(Cc2cc(OC)c3c(c2)OCO3)CC1	MEKK2wt PB1 HTS 145 | MEKK2wt confirm inactive | MEKK2mut confirm inactive | MEKK3-MEK5 inh inactive
CCC(=O)Nc1ccccc1C(=O)OCC(=O)c1cccc2ccccc12	MEKK3 PB1 HTS 68[inhibitor] | MEKK2wt confirm inactive | MEKK2mut confirm inactive | MEKK3-MEK5 inh inactive
CCOC(=O)C1=NNC2(c3ccc(Cl)cc3)C(=O)N(c3ccc(C)cc3)C(=O)C12 (stereo not drawn)	none
CCC12CN3CC(CC)(CN(C1)C3c1c(O)ccc3ccccc13)C2=O (stereo not drawn)	none (no result: GRK2 aptamer HTS)
O=C(CSc1ncnc2c1oc1ccccc12)NC1CCCCC1	none
Cc1ccc(/C=C2\SC(=S)N(CC3CCCO3)C2=O)o1 (stereo not drawn)	none
COc1ccc2c(c1)c(=O)oc1cc(OCC(=O)N3CCCC(C)C3)ccc12 (stereo not drawn)	none
